Among the test systems are NCI-H23 lung; NCI-H226 lung; NCI-H322M lung; NCI-H460 lung; HOP-92 NSCLC; NCI-H522 lung; A549/ATCC NSCLC; 786-0 renal; COLO 205 colon; DU-145 prostate; K-562 leukemia; MALME-3M melanoma; MDA-MB-231 breast; RXF 393 renal; SF-268 CNS; SF-295 CNS; SF-539 CNS; UACC-257 melanoma; M14 melanoma; HOP-62 NSCLC.
Assay in all cases: NCI-60 one-dose screen, 48 h (100 = growth as untreated, 0 = no growth, -100 = all killed)
Holding throughout (details): 10 µM unless noted

The source of these data is PubChem BioAssay (NCI).

The panel holds about 83,000 compounds, 20% with a hit somewhere; the sample as a whole holds those more often.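 Note: values are percent growth. 100 is the growth of untreated cells, values between 100 and 0 indicate rising inhibition; between -100 and 0 indicates cell death.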 Unmarked numbers belong to inactive results. The source made the active and inactive calls. The calls were made as follows: active = growth percent below 10; inactive = the rest.

Take `CSc1n(Cc2ccc3ccccc3c2)c(C)c[n+]1Cc1ccc2ccccc2c1`: the growth in the assay on NCI-H23 lung is -50.8% (active); with NCI-H226 lung, -37% (active); with NCI-H322M lung it was 40.5%; with NCI-H460 lung, -0.332% (active); in the assay with HOP-92 NSCLC, -44.4% (active); with NCI-H522 lung, -26.9% (active). For the same compound, the growth in the assay on A549/ATCC NSCLC was 16.5%; with 786-0 renal, 8.97% (active); in the assay on COLO 205 colon, -54.3% (active); in the assay with DU-145 prostate, -12.8% (active); with K-562 leukemia, 8.26% (active); in the assay with MALME-3M melanoma it was -25.1% (active). Moreover, the growth is -30.8% (active) with MDA-MB-231 breast; -26.1% (active) in the assay on RXF 393 renal; -11.7% (active) with SF-268 CNS; -23.3% (active) in the assay on SF-295 CNS; 8.44% (active) in the assay on SF-539 CNS; -41.5% (active) in the assay on UACC-257 melanoma. In addition, the growth with M14 melanoma was -14.3% (active).
For the compound `COc1ccc(-c2nc3c(N)c(CO)c(C)nc3o2)cc1`, the growth is 86.6% in the assay on NCI-H23 lung; 41.2% in the assay with NCI-H226 lung; 92.5% with NCI-H322M lung; 108% in the assay with NCI-H460 lung; 116% in the assay with HOP-92 NSCLC; 91.6% in the assay on NCI-H522 lung. For the same compound, the growth in the assay on A549/ATCC NSCLC was 92.4%; with 786-0 renal, 95.5%; in the assay with COLO 205 colon, 109%; with DU-145 prostate it was 102%; in the assay on K-562 leukemia, 91.5%; with MALME-3M melanoma, 96.7%. The growth with MDA-MB-231 breast is 111%; with RXF 393 renal, 96%; in the assay with SF-268 CNS, 94.9%; with SF-295 CNS it was 99.1%; in the assay on SF-539 CNS, 93.9%; in the assay with UACC-257 melanoma, 101%. The growth in the assay on M14 melanoma is 106%.
On to `CCN1C(=O)N(CC)C2Nn3c(s/c(=C\c4cccc([N+](=O)[O-])c4)c3=O)=NC21` (configuration not stated), for which the growth in the assay with NCI-H23 lung was 57.7%; with NCI-H226 lung it was 88%; in the assay on NCI-H322M lung, 64.3%; in the assay on NCI-H460 lung, 23.8%; in the assay on HOP-92 NSCLC it was 75.8%; with NCI-H522 lung, 18.5%. Besides, the growth with A549/ATCC NSCLC was 45.1%; in the assay with 786-0 renal, 36%; with COLO 205 colon it was 6.72% (active); in the assay on DU-145 prostate, 30.5%; in the assay with K-562 leukemia, 19.9%; in the assay on MALME-3M melanoma it was 57.8%. Besides, the growth in the assay on MDA-MB-231 breast was 30.7%; with RXF 393 renal, 25.4%; with SF-268 CNS, 63.9%; with SF-295 CNS, 31%; in the assay on SF-539 CNS it was 12.8%; with UACC-257 melanoma, 77.5%. Also, the growth in the assay with M14 melanoma was 22.2%.
With `O=C(O)c1ccc2c(c1Cl)C(=O)c1ccccc1C2=O`, the growth with NCI-H23 lung was 93.4%; with NCI-H226 lung it was 103%; in the assay with NCI-H322M lung, 102%; with NCI-H460 lung it was 102%; in the assay with HOP-92 NSCLC it was 109%; with NCI-H522 lung, 106%. Also, the growth in the assay on A549/ATCC NSCLC was 116%; in the assay on 786-0 renal, 91.1%; with COLO 205 colon, 115%; in the assay on DU-145 prostate it was 107%; in the assay on K-562 leukemia, 73.7%; in the assay on MALME-3M melanoma it was 132%. Also, the growth in the assay with MDA-MB-231 breast is 112%; in the assay with RXF 393 renal it was 165%; with SF-268 CNS, 113%; in the assay with SF-295 CNS it was 108%; in the assay with SF-539 CNS, 102%; with UACC-257 melanoma, 109%. For the same compound, the growth with M14 melanoma was 103%.
As for `Cc1cccc(Cc2cnc(NC(=O)c3ccc4nnsc4c3)s2)c1`, the growth is 92.7% in the assay with NCI-H23 lung; 102% in the assay on NCI-H226 lung; 97.4% with NCI-H322M lung; 114% in the assay with NCI-H460 lung; 74.7% in the assay with HOP-92 NSCLC; 77% in the assay on NCI-H522 lung. Further, the growth is 96.2% in the assay with A549/ATCC NSCLC; 96% in the assay with 786-0 renal; 94.8% with COLO 205 colon; 74% in the assay with DU-145 prostate; 39.4% in the assay with K-562 leukemia; 95.3% in the assay on MALME-3M melanoma. In addition, the growth with MDA-MB-231 breast was 111%; with RXF 393 renal, 97.5%; in the assay with SF-268 CNS, 89.9%; in the assay with SF-295 CNS it was 93.7%; in the assay on SF-539 CNS, 91%; in the assay with UACC-257 melanoma, 95.4%. Further, the growth with M14 melanoma was 64.6%.
Regarding `O=c1ccn2nc3ccccc3c2[nH]1`, the growth with NCI-H23 lung is 94.6%; in the assay on NCI-H226 lung, 91.3%; with NCI-H322M lung, 97.8%; in the assay with NCI-H460 lung it was 109%; in the assay with HOP-92 NSCLC, 71.2%; in the assay on NCI-H522 lung, 91.9%. Further, the growth with A549/ATCC NSCLC was 116%; with 786-0 renal, 99.2%; in the assay with COLO 205 colon, 124%; in the assay with DU-145 prostate it was 128%; with K-562 leukemia it was 98.5%; in the assay with MALME-3M melanoma it was 86.7%. The growth in the assay with MDA-MB-231 breast is 91.3%; with RXF 393 renal it was 123%; in the assay on SF-268 CNS it was 110%; with SF-295 CNS, 118%; in the assay on SF-539 CNS, 95.9%; in the assay on UACC-257 melanoma, 130%. In addition, in the assay on M14 melanoma, the growth is 98.6%.
For `Cc1ccc(/C=C2\C(=O)N(C)c3ccc(S(=O)(=O)Nc4ccc(C(C)(C)C)cc4)cc32)s1`, the growth with NCI-H23 lung was 64.1%; in the assay on NCI-H322M lung, 58.7%; in the assay with HOP-62 NSCLC it was 31.8%; in the assay with NCI-H460 lung, 32.1%; in the assay with HOP-92 NSCLC, 60%; in the assay on NCI-H522 lung, 43.4%. Besides, the growth is 33.1% in the assay on A549/ATCC NSCLC; 40.1% with 786-0 renal; 70.9% in the assay with COLO 205 colon; 38.9% with DU-145 prostate; 66.7% in the assay with K-562 leukemia; 42.5% with MALME-3M melanoma. The growth in the assay with MDA-MB-231 breast is 21.2%; with RXF 393 renal it was 42.1%; in the assay with SF-268 CNS, 26.7%; in the assay on SF-295 CNS, 42.6%; in the assay on SF-539 CNS, 19.4%; with UACC-257 melanoma, 76%. The growth with M14 melanoma was 67%.
With `COc1cc2nc(Cl)nc(Nc3ccc(S(=O)(=O)Nc4nccs4)cc3)c2cc1OC`, the growth is 101% with NCI-H23 lung; 102% with NCI-H322M lung; 92% in the assay on HOP-62 NSCLC; 106% in the assay with NCI-H460 lung; 118% with HOP-92 NSCLC; 91.3% in the assay on NCI-H522 lung. Moreover, the growth in the assay with A549/ATCC NSCLC was 102%; with 786-0 renal, 101%; in the assay on COLO 205 colon, 110%; in the assay on DU-145 prostate it was 119%; with K-562 leukemia, 115%; in the assay on MALME-3M melanoma, 112%. In addition, the growth with MDA-MB-231 breast was 109%; in the assay with RXF 393 renal, 110%; in the assay on SF-268 CNS it was 109%; with SF-295 CNS it was 104%; in the assay on SF-539 CNS, 85.9%; in the assay on UACC-257 melanoma it was 103%. Moreover, in the assay with M14 melanoma, the growth was 100%.
